From PubChem BioAssay (NCATS)
Inconclusive results are not listed. A call without a number means that no potency is given here. Activity calls are given as the source filed them. The call rests on the fitted dose curve; in most records, active means well fitted curve in the direction sought with a large enough effect; inconclusive means small, poorly fitted or top-dose-only effect, or another doubt; inactive means no such curve, though single readings can be large; an effect the other way counts as inactive or inconclusive.

How the values were obtained:
[1] = MultiTox-Fluor Cytotoxicity Assay - LYMP1-002 - Dead Cells (AID 960); further: nearly all actives have a fitted effect of over 60% in size; further: potency means the concentration at half of the fitted maximal effect
Outline: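 Dead-cell fluorescence (Ex/Em 485/520) after 16 h compound exposure at 37 C of LYMP1-002 lymphoblastoid cells in complete medium; AC50 by Hill equation, with data scaled between DMSO and 15 uM tetraoctylammonium bromide.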

[2] = MultiTox-Fluor Cytotoxicity Assay - LYMP1-003 - Dead Cells (AID 961); further: nearly all actives have a fitted effect of over 70% in size; further: potency means the concentration at half of the fitted maximal effect
Outline: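 Acute toxicity is scored as increased dead-cell protease activity in human lymphoblastoid LYMP1-003 cells after 16 h compound exposure in complete culture medium. Activity is normalized to DMSO basal and 15 uM tetraoctylammonium bromide as full response.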

[3] = MultiTox-Fluor Cytotoxicity Assay - LYMP1-003 - Live Cells (AID 962);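 further: cells exposed to compound for 16 hours at 37 °C; cytotoxic hits lower the live-cell protease signal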
Outline: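 Live-cell protease activity (GF-AFC substrate, 405/510 nm, 60 min at room temperature) after 16 h, 37 C compound exposure of human lymphoblastoid LYMP1-003 cells; concentration-response fitted to the Hill equation for AC50.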

[4] = Cell Viability - LYMP1-003 - Assay at 24 hr (AID 963)
Outline: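 Concentration-response qHTS: ATP loss measured by CellTiter-Glo luminescence after 24 h compound exposure at 37 C. Cells were LYMP1-003 human lymphoblastoid, 2500 per well. AC50 derived via standard Hill equation modeling.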

[5] = Cell Viability - LYMP1-003 - Assay at 40 hr (AID 964); further: nearly all actives have a fitted effect of over 60% in size; further: potency means the concentration at half of the fitted maximal effect
Outline: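 Viability is taken as cellular ATP, read by CellTiter-Glo luminescence after 40 h of compound exposure at 37 C. Cells: human lymphoblastoid line LYMP1-003 at 2500/well; AC50 values derived by Hill-equation fitting of concentration-response data.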

[6] = Cell Viability - LYMP2-003 (AID 965);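 further: cells exposed to compounds for 24 h before reading; nearly all actives have a fitted effect of over 50% in size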; further: potency means the concentration at half of the fitted maximal effect
Outline: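 Human lymphoblastoid cells (2500/well) were pre-incubated 5 hr at 37 C, then exposed to compounds over a concentration range for 24 hr at 37 C. Intracellular ATP was read by CellTiter-Glo luminescence; AC50 came from Hill-equation fits.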

[7] = Cell Viability - LYMP2-005 (AID 967); further: potency means the concentration at half of the fitted maximal effect
Outline: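 CellTiter-Glo luminescence (cellular ATP) read-out; LYMP2-005 lymphoblastoid cells, 2500/well, 5 h pre-incubation, then 24 h compound exposure at 37 C in complete medium. Tetraoctylammonium bromide positive control; AC50 by standard Hill fit.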

[8] = Cell Viability - LYMP2-009 (AID 968); further: nearly all actives have a fitted effect of over 55% in size; further: potency means the concentration at half of the fitted maximal effect
[9] = Cell Viability - LYMP2-011 (AID 969); further: nearly all actives have a fitted effect of over 60% in size; further: potency means the concentration at half of the fitted maximal effect
Outline: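 Cytotoxicity qHTS with ATP content as read-out: lymphoblastoid cells (2500/well) exposed to compound for 24 h at 37 C, then luciferase luminescence measured. Concentration-response data fitted with the standard Hill equation to give AC50.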

[10] = Cell Viability - LYMP2-013 (AID 970); further: nearly all actives have a fitted effect of over 55% in size; further: potency means the concentration at half of the fitted maximal effect
Outline: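 qHTS cytotoxicity: ATP-dependent luminescence (CellTiter-Glo, 30 min room temperature) read after 24 h compound exposure at 37 C of 2500 LYMP2-013 lymphoblastoid cells per well. Concentration-response fitted with Hill equation to give AC50.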

[11] = Cell Viability - LYMP2-015 (AID 971); further: nearly all actives have a fitted effect of over 55% in size; further: potency means the concentration at half of the fitted maximal effect
Outline: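 Cytotoxicity readout: decrease in intracellular ATP (CellTiter-Glo luminescence) in 2500 LYMP2-015 lymphoblastoid cells/well after 24 h compound exposure at 37 C. Concentration-response data fitted with the standard Hill equation to give AC50.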

[12] = Cell Viability - LYMP2-017 (AID 972); further: nearly all actives have a fitted effect of over 55% in size; further: potency means the concentration at half of the fitted maximal effect
Outline: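 CellTiter-Glo luminescence (cellular ATP, 30 min RT) measured cytotoxicity after 24 hr compound treatment at 37 C. Cells were a human lymphoblastoid line, LYMP2-017, plated at 2500/well and incubated 5 hr first; concentration-response fitted with Hill equation for AC50.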

[13] = Cell Viability - LYMP2-019 (AID 973); further: nearly all actives have a fitted effect of over 55% in size; further: potency means the concentration at half of the fitted maximal effect
Outline: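 AC50 values come from Hill-equation fits of luminescent intracellular ATP (CellTiter-Glo, 30 min, room temperature) following 24 h compound exposure at 37 C. Cells: LYMP2-019 lymphoblastoid line, 2500 per well, in complete culture medium.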

[14] = Cell Viability - LYMP2-021 (AID 974); further: nearly all actives have a fitted effect of over 55% in size; further: potency means the concentration at half of the fitted maximal effect
Outline: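 AC50 values come from Hill-equation fits to CellTiter-Glo luminescence (ATP content), read after 24 hour compound exposure at 37 C of 2500 LYMP2-021 lymphoblastoid cells/well; tetraoctylammonium bromide as positive control.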

[15] = Cell Viability - LYMP2-023 (AID 975); further: nearly all actives have a fitted effect of over 55% in size; further: potency means the concentration at half of the fitted maximal effect
Outline: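 Intracellular ATP, read by CellTiter-Glo luminescence, reports viability after 24 hr compound exposure at 37 C. 2500 lymphoblastoid cells/well (LYMP2-023) seeded 5 hr beforehand; Hill fits give AC50; positive control tetraoctylammonium bromide.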

[16] = Cell Viability - LYMP2-025 (AID 976); further: potency means the concentration at half of the fitted maximal effect
Outline: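 Cytotoxicity read as loss of intracellular ATP (luciferase luminescence) after 24 h compound treatment at 37 C. Uses LYMP2-025 lymphoblastoid cells in 1536-well format; Hill-equation modelling gives AC50; tetraoctylammonium bromide as positive control.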

[17] = Cell Viability - LYMP2-002 (AID 977); further: potency means the concentration at half of the fitted maximal effect
Outline: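 In this qHTS viability screen, 2500 human lymphoblastoid cells per well receive compound for 24 hr at 37 C, and luciferase-based ATP luminescence gives the viability signal. Tetraoctylammonium bromide serves as positive control.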

[18] = Cell Viability - LYMP2-006 (AID 978); further: nearly all actives have a fitted effect of over 60% in size; further: potency means the concentration at half of the fitted maximal effect
Outline: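 Human lymphoblastoid cells, 2500 per well, were preincubated 5 hr at 37 C, then exposed to compounds for 24 hr at 37 C in complete medium. Viability was read as intracellular ATP by CellTiter-Glo luminescence; AC50 from Hill-equation fits of qHTS concentration-response data.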

[19] = Cell Viability - LYMP2-007 (AID 979); further: potency means the concentration at half of the fitted maximal effect
Outline: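 AC50 values come from Hill-equation fits of luminescent intracellular ATP (CellTiter-Glo, 30 min, room temperature) following 24 h compound exposure at 37 C. Cells: LYMP2-007 lymphoblastoid line, 2500 per well, in complete culture medium.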

[20] = Cell Viability - LYMP2-008 (AID 980); further: nearly all actives have a fitted effect of over 60% in size; further: potency means the concentration at half of the fitted maximal effect
Outline: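 Cytotoxicity determined from ATP-dependent luciferase luminescence (CellTiter-Glo) following 24 h compound exposure of human lymphoblastoid LYMP2-008 cells at 37 C. Concentration-response data fitted to the Hill equation to give AC50.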

Row | SMILES | Potency [1] | Potency [2] | outcome [3] | outcome [4] | Potency [5] | Potency [6] | Potency [7] | Potency [8] | Potency [9] | Potency [10] | Potency [11] | Potency [12] | Potency [13] | Potency [14] | Potency [15] | Potency [16] | Potency [17] | Potency [18] | Potency [19] | Potency [20]
1 | CCCCCCCC(=O)O | inactive | inactive | inactive | inactive | inactive | inactive | inactive | inactive | inactive | inactive | inactive | inactive | inactive | inactive | inactive | inactive | inactive | inactive | inactive | inactive
2 | CCCCC/C=C\C/C=C\CCCCCCCC(=O)O | inactive | inactive | inactive | inactive | inactive | inactive |  | inactive | inactive | inactive | inactive | inactive | inactive | inactive | inactive | inactive | inactive | inactive | inactive | inactive
3 | Nc1ccn([C@H]2CS[C@@H](CO)O2)c(=O)n1 | inactive | inactive | inactive | inactive | inactive | inactive | inactive | inactive | inactive | inactive | inactive | inactive | inactive | inactive | inactive | inactive | inactive | inactive | inactive | inactive
4 | CC(C)(C)NC(=O)[C@@H]1C[C@@H]2CCCC[C@@H]2CN1C[C@@H](O)[C@H](Cc1ccccc1)NC(=O)[C@H](CC(N)=O)NC(=O)c1ccc2ccccc2n1 | 31.6 µM (active) | 50.1 µM (active) |  |  | 50.1 µM (active) |  |  |  |  |  |  |  |  |  |  | inactive |  |  |  | 50.1 µM (active)
5 | CC(O)CO (stereo unspecified) | inactive | inactive | inactive | inactive | inactive | inactive | inactive | inactive | inactive | inactive | inactive | inactive | inactive | inactive | inactive | inactive | inactive | inactive | inactive | inactive
6 | CCCCCCCC/C=C\CCCCCCCC(=O)O | inactive | inactive | inactive | inactive | inactive | inactive | inactive | inactive | inactive | inactive | inactive | inactive | inactive | inactive | inactive | inactive | inactive | inactive | inactive | inactive
7 | O=S(=O)(O)O | inactive | inactive | inactive | inactive | inactive | inactive | inactive | inactive | inactive | inactive | inactive | inactive | inactive | inactive | inactive | inactive | inactive | inactive | inactive | inactive
8 | CC1=C2[C@@H]([C@H](C)CC[C@H]2/C=C(\C)C(=O)O)[C@H](O)C1 | inactive | inactive | inactive | inactive | inactive | inactive | inactive | inactive | inactive | inactive | inactive | inactive | inactive | inactive | inactive | inactive | inactive | inactive | inactive | inactive
9 | Cc1ccccc1 | inactive | inactive | inactive | inactive | inactive | inactive | inactive | inactive | inactive | inactive | inactive | inactive | inactive | inactive | inactive |  | inactive | inactive | inactive | inactive
10 | O=CCCCC=O |  | 50.1 µM (active) | inactive | inactive | inactive | 39.8 µM (active) |  | 25.1 µM (active) | 20 µM (active) | 20 µM (active) | 15.8 µM (active) | 20 µM (active) | 25.1 µM (active) | 15.8 µM (active) | 25.1 µM (active) | 39.8 µM (active) | 31.6 µM (active) | 25.1 µM (active) | 20 µM (active) | 25.1 µM (active)
11 | O=C(O)CCC(=O)C(=O)O | inactive | inactive | inactive | inactive | inactive | inactive | inactive | inactive | inactive | inactive | inactive | inactive | inactive | inactive | inactive | inactive | inactive | inactive | inactive | inactive
12 | CC1=C(/C=C/C(C)=C/C=C/C(C)=C/CO)C(C)(C)CCC1 |  |  | inactive | inactive |  | 50.1 µM (active) | 50.1 µM (active) |  |  |  |  |  |  |  |  | inactive | inactive | inactive |  | 
13 | CCOC(C)=O | inactive | inactive | inactive | inactive | inactive | inactive | inactive | inactive | inactive | inactive | inactive | inactive | inactive | inactive | inactive | inactive | inactive | inactive | inactive | inactive
14 | CC(C)=O | inactive | inactive | inactive | inactive | inactive | inactive | inactive | inactive | inactive | inactive | inactive | inactive | inactive | inactive | inactive | inactive | inactive | inactive | inactive | inactive
15 | IC(I)I | inactive | inactive | inactive | inactive | inactive | inactive | inactive | inactive | inactive | inactive | inactive | inactive | inactive | inactive | inactive | inactive | inactive | inactive | inactive | inactive
16 | CCOc1ccc2c(c1)C(C)=CC(C)(C)N2 | inactive |  | inactive | inactive |  | inactive | inactive | inactive | inactive | inactive | inactive | inactive | inactive | inactive | inactive | inactive | inactive | inactive | inactive | inactive
